In PubChem BioAssay:
Active and inactive are the calls of the source.

What was measured:
[1] = binders of probe aFSTL3 on microarray, primary screen, stem cell growth factor project, biochemical, small-molecule microarray, fluorescence 635/667 (AID 1064); conditions: higher = more signal;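 also: measures binding of the biotinylated anti-FSTL3 antibody to printed compounds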
[2] = binders from COS7 lysate, DM2A8 probe, primary screen, torsin A project, cell lysate, small-molecule microarray, fluorescence 635/667 (AID 1065); conditions: higher = more signal, COS7 lysate expressing mutant human TOR1A
[3] = binders of probe aFGF2 on microarray, primary screen, stem cell growth factor project, biochemical, small-molecule microarray, fluorescence 635/667 (AID 1067); conditions: higher = more signal;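 also: measures binding of biotinylated aFGF2 protein to printed compounds on slides; z-score merges feature fluorescence and signal-to-noise across triplicate slides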
[4] = binders of probe aFGF10 on microarray, primary screen, stem cell growth factor project, biochemical, small-molecule microarray, fluorescence 635/667 (AID 1071); conditions: higher = more signal;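 also: score merges 667 nm spot intensity and signal to noise from triplicate slides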
[5] = target: Neurogenic locus notch homolog protein 2 (Homo sapiens) (UniProt Q04721); experiment: Notch2 binders on small-molecule microarrays, primary screen, biochemical, small-molecule microarray, 635 nm fluorescence, stem cell growth factors (AID 1073); conditions: Notch2 binding, higher = more signal
[6] = target: Pro-neuregulin-1, membrane-bound isoform (Homo sapiens) (UniProt Q02297); experiment: NRG1 binders on small-molecule microarrays, primary screen, psychiatric disease protein project, biochemical, small-molecule microarray, fluorescence 635/667 (AID 1075); conditions: NRG1 binding, 635 nm fluorescence, higher = more signal;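 also: score combines 667 nm spot fluorescence with signal to noise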
[7] = system: Neuregulin-1 EGF-like domain; experiment: binders of neuregulin-1 EGF-like domain, primary screen, biochemical, small-molecule microarray, 635 nm fluorescence (AID 1081); conditions: small-molecule microarray binding, higher = more signal;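 also: binding of the protein to compounds printed on small-molecule microarray slides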
[8] = FRG1 promoter luciferase signal modulators, primary screen, FRG1 inhibition for FSHD, cell-based, C2C12 myotubes, firefly/Renilla luciferase, luminescence (AID 1084); conditions: higher = more signal, called active from +8 up or from −8 down
[9] = binders of probe aFST on microarray, primary screen, stem cell growth factor project, biochemical, small-molecule microarray, fluorescence 635/667 (AID 1086); conditions: higher = more signal;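 also: score merges 667 nm fluorescence with signal-to-noise of each printed compound spot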
[10] = binders of probe aHhip on microarray, primary screen, stem cell growth factor project, biochemical, small-molecule microarray, fluorescence 635/667 (AID 1087); conditions: higher = more signal;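 also: score merges spot fluorescence at 667nm with spot signal to noise ratio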
[11] = system: PRMT1 (protein arginine N-methyltransferase 1); experiment: PRMT1 binders on small-molecule microarrays, primary screen, biochemical, small-molecule microarray, 635 nm fluorescence (AID 1088); conditions: small-molecule microarray binding, higher = more signal;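 also: binding of Prmt1 protein to compounds spotted on small-molecule microarray slides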
[12] = yeast growth modulation, basal conditions, primary screen, YJM789 clinical isolate, OD600, 24 h (AID 1089);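 also: growth of clinical yeast isolate S. cerevisiae YJM 789 seeded 1000 cells per well; test concentration not given here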; conditions: S. cerevisiae YJM789 growth, higher = more signal, called active from +8 up or from −8 down
[13] = fission yeast growth modulation, primary screen, strain 972, OD600, 24 h, no modulator (AID 1090);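 also: basal condition with compound alone and no growth modifier present; test concentration not given here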; conditions: S. pombe 972 growth, higher = more signal, called active from +8 up or from −8 down
[14] = S. cerevisiae growth modulation with rapamycin, primary screen, strain BY4716, OD600, 96 h (AID 1091); conditions: higher = more signal, called active from +8 up or from −8 down; also: test concentration not given here
[15] = target: Torsin-1A-interacting protein 2 (Homo sapiens) (UniProt Q8NFQ8); experiment: LULL1 binders on small-molecule microarray, primary screen, cell lysate, human LULL1 lysate, 635/667 nm fluorescence (AID 1092); conditions: hLULL1 lysate binding, 635 nm fluorescence, higher = more signal;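 also: probe is lysate of COS7 cells overexpressing human LULL1; score merges per-feature 667 nm fluorescence with signal-to-noise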
[16] = E. coli growth modulation, two-sided OD650, primary screen, E. coli filamentation project, strain DRC41, 24 h (AID 1093); conditions: OD650, 24 h, higher = more signal, called active from +8 up or from −8 down;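 also: MC1000 strain lacking acrAB efflux and sulA so SOS filamentation is blocked; test concentration not given here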
[17] = small-molecule microarray binders of probe aLefty2, primary screen, biochemical, biotinylated probe, 635/667 nm fluorescence (AID 1094); conditions: higher = more signal;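 also: score merges spot fluorescence near 667 nm with spot signal-to-noise ratio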
[18] = system: Noggin (protein binding on small-molecule microarray); experiment: Noggin binders on small-molecule microarray, primary screen, biochemical, 635/667 nm fluorescence (AID 1095); conditions: 635 nm fluorescence, higher = more signal;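 also: score merges 667 nm feature fluorescence with signal to noise over triplicate slides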
[19] = target: Neurogenic locus notch homolog protein 3 (Homo sapiens) (UniProt Q9UM47); experiment: NOTCH3 binders on small-molecule microarray, primary screen, biochemical, 635/667 nm fluorescence (AID 1096); conditions: NOTCH3 binding, 635 nm fluorescence, higher = more signal
[20] = small-molecule microarray binders of probe aEGFR, primary screen, biochemical, biotinylated probe, 635/667 nm fluorescence (AID 1097); conditions: higher = more signal;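 also: probe is a biotinylated anti-EGFR antibody binding compounds printed on slides; score combines fluorescence near 667 nm and signal to noise of each spot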

Neurogenic locus notch homolog protein 2 (Homo sapiens), sequence (Q04721 whole entry, looked up, canonical isoform): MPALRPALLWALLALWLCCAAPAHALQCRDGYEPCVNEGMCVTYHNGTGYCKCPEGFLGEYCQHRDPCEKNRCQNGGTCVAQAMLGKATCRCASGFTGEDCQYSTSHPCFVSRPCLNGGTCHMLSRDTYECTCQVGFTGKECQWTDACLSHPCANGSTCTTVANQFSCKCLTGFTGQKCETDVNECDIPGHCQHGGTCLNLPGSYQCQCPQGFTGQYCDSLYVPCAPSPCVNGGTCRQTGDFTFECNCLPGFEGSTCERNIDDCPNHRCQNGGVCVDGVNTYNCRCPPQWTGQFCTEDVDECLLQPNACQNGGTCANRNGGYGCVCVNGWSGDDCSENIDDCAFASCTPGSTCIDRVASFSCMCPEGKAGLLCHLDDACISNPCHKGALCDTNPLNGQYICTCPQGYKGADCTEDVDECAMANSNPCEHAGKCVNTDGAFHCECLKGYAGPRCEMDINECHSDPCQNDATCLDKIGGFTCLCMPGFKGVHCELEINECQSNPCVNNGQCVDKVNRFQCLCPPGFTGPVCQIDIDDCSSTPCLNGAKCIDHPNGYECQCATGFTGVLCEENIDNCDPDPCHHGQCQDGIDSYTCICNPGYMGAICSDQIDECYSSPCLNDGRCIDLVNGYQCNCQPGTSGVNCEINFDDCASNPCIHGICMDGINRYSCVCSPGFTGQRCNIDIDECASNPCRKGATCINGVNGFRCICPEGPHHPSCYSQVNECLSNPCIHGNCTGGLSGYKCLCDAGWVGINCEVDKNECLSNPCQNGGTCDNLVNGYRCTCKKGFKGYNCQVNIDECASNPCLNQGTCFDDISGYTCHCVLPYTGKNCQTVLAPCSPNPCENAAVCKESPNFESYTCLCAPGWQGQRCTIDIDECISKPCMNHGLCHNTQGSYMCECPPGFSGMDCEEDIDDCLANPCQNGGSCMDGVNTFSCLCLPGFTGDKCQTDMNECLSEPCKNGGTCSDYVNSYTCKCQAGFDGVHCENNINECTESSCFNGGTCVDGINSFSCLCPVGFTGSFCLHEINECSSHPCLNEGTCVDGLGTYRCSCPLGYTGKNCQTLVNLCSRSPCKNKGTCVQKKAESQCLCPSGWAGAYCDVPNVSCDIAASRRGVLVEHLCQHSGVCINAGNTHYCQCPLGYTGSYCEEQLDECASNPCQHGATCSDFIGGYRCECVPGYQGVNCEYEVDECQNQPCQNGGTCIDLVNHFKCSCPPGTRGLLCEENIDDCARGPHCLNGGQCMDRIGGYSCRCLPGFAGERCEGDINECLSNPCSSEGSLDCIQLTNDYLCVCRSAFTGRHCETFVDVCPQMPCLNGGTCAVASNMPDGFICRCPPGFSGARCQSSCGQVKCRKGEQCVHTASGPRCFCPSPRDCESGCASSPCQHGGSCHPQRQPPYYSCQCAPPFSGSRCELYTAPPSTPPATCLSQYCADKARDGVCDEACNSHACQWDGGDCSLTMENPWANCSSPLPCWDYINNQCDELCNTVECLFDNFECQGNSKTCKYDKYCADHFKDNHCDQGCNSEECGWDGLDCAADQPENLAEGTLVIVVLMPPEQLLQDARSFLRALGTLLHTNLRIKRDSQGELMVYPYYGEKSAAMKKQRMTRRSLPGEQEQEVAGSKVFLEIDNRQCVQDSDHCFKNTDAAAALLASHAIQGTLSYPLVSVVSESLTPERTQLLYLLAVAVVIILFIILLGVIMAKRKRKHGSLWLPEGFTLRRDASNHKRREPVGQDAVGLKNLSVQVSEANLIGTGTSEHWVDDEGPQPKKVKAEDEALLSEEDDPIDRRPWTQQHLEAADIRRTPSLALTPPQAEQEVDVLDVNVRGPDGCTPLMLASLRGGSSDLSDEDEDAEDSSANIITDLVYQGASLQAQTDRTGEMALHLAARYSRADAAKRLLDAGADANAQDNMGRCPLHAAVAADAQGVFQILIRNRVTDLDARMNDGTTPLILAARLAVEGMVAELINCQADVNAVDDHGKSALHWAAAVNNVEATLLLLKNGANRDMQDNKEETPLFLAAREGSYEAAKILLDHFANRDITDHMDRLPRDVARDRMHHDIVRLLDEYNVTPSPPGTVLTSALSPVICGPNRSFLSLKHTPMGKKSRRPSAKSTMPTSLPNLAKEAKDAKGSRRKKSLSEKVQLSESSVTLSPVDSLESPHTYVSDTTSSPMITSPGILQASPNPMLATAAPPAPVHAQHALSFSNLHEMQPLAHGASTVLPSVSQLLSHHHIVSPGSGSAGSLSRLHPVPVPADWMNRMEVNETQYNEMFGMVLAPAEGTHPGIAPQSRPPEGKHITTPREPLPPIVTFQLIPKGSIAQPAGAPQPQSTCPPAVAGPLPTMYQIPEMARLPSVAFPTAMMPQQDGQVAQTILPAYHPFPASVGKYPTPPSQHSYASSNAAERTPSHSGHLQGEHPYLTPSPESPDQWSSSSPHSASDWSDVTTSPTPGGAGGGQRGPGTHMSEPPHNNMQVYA
Pro-neuregulin-1, membrane-bound isoform (Homo sapiens), sequence (Q02297 whole entry, looked up, the tested form may be a part, canonical isoform): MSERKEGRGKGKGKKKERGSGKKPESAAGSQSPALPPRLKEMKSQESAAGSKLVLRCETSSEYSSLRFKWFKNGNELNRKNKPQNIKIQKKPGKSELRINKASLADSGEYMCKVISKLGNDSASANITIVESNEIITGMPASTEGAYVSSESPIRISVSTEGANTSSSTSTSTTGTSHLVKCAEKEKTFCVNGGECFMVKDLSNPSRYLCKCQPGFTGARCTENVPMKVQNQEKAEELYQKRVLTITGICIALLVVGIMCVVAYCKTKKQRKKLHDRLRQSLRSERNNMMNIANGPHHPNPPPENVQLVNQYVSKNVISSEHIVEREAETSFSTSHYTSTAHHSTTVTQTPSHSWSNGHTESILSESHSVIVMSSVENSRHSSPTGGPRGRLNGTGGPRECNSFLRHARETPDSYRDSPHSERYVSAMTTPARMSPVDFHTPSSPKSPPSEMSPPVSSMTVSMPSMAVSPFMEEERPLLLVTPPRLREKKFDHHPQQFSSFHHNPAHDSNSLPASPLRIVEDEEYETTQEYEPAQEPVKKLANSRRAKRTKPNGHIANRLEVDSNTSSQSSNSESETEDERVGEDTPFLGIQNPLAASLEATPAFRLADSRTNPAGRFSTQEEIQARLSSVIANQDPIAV
Torsin-1A-interacting protein 2 (Homo sapiens), sequence (Q8NFQ8 whole entry, looked up): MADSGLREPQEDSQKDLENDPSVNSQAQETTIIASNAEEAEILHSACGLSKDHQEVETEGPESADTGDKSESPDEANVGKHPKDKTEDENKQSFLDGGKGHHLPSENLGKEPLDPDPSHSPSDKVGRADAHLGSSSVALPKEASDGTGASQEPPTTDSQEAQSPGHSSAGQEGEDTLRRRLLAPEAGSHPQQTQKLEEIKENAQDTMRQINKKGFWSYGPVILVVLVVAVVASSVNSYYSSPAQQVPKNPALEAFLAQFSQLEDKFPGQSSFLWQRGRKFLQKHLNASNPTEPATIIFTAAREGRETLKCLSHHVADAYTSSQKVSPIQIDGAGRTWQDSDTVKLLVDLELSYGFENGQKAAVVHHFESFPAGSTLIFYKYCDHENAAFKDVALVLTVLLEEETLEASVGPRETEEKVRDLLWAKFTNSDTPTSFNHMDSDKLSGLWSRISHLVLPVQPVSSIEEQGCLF

Row | SMILES | composite z-score [1] | composite z-score [2] | composite z-score [3] | composite z-score [4] | composite z-score [5] | composite z-score [6] | composite z-score [7] | z-score [8] | composite z-score [9] | composite z-score [10] | composite z-score [11] | z-score [12] | z-score [13] | z-score [14] | composite z-score [15] | z-score [16] | composite z-score [17] | composite z-score [18] | composite z-score [19] | composite z-score [20]
1 | O=C(NCc1ccccc1)[C@@H]1c2ccccc2C(=O)N(Cc2ccccc2Cl)[C@H]1c1ccc(CO)cc1 | 0.389 | 0.658 | 0.0139 | 0.124 | 1.21 | 0.887 | 1.25 | -2.93 (inactive) | 0.893 | 0.0623 | 1.41 | -0.21 (inactive) | -1.82 (inactive) | -1.49 (inactive) | 2.69 | 2.1 (inactive) | 0.054 | 1.17 | 1.05 | 0.103
2 | C=CCN1C(=O)[C@@]2(O[C@@H](CCO)[C@H]([Si](C)(C)c3ccc(OC)cc3)[C@H]2C)c2cc(N3C(=O)c4cccc5cccc3c45)ccc21 | -0.149 | 0.0485 | -0.113 | 0.349 | 0.24 | 0.769 | 0.876 | -1.42 (inactive) | -0.169 | -0.0994 | 1.18 | 2.89 (inactive) | 1.89 (inactive) | 36.3 (active) | 1.15 | 1.93 (inactive) | -0.156 | -0.106 | -0.0485 | -0.147
3 | CCN(CC)c1ccc(N2CC=CC34O[C@@H]5C=CCOC(=O)[C@@H]5[C@H]3C(=O)N(C(CO)C(C)C)[C@@H]4C2=O)cc1 (stereo not given in full) | 0.277 | -0.866 | -0.134 | -0.241 | -0.835 | -0.367 | -0.805 | 0.232 (inactive) | -0.609 | -0.134 | -0.755 | 1.01 (inactive) | -0.635 (inactive) | 1.07 (inactive) | -0.952 | 1.59 (inactive) | -0.138 | -0.544 | -1.02 | -0.253
4 | C#CCN1C(C(=O)OCC)OC[C@H]1c1ccccc1 (stereo not given in full) | -0.551 | 2.59 | -0.128 | 0.389 | 0.678 | 0.0354 | -0.143 | -1.77 (inactive) | -0.0006 | -0.492 | 0.52 | -1.51 (inactive) | -2.08 (inactive) | -1.95 (inactive) | 3.77 | 1.92 (inactive) | -0.205 | 0.671 | 0.804 | -0.109
5 | COCCCN1C(=O)[C@@]2(Cc3ccccc31)c1ccccc1C(=O)N(Cc1ccccc1Cl)[C@H]2c1ccc(CO)cc1 | 0.218 | -0.272 | -0.201 | -0.273 | -0.773 | -0.592 | -0.983 | 0.448 (inactive) | 0.009 | 0.0274 | 0.952 | -0.403 (inactive) | -1.49 (inactive) | -1.46 (inactive) | 1.22 | 2.9 (inactive) | -0.226 | -1.07 | -0.435 | -0.0304
